# Measured values published in PubChem BioAssay AID2284348 (EPA ToxCast).
# Results filed as inconclusive are left out. Activity calls are given as the source filed them. The calls were made as follows: active = hit-call score of the fitted dose curve at least 0.9, where 1 is the maximum; inconclusive = response in the unintended direction; inactive = score below 0.9.
# System: Japanese medaka Peroxisome Proliferator-activated Receptor alpha (PPARa), gene 100304458
# Test: ATG_jmPPARa_EcoTox2: Attagene TRANS-FACTORIAL EcoTox-2 HepG2 Assay for Japanese medaka Peroxisome Proliferator-activated Receptor alpha (PPARa)
# Procedure: ATG_EcoTox2 is a cell-based, multiplexed assay created by modifying the existing Attagene TRANS-FACTORIAL system to include a panel of nuclear receptors from some or all the following species: human (Homo sapiens), african clawed frog (Xenopus laevis), rainbow trout (Oncorhynchus mykiss), japanese medaka (Oryzias latipes), and zebrafish (Danio rerio). The ECOTOX2-FACTORIAL format uses HepG2, a human liver cell line, with measurements taken at 24 hours after chemical dosing in a 24-well plate. ATG_jmPPARa_EcoTox2 is one of 29 assay components calculated in the ATG_EcoTox2 assay. It is designed to make measurements of mRNA induction, a form of inducible reporter, as detected with fluorescence intensity signals by Reverse transcription polymerase chain reaction (RT-PCR) and Capillary electrophoresis technology.The assay endpoint ATG_jmPPARa_EcoTox2 was analyzed in the positive analysis fitting direction relative to DMSO as the negative control and baseline of activity. Using a type of inducible reporter, measures of mRNA for gain-of-signal activity can be used to understand the reporter gene at the transcription factor-level as they relate to the gene PPARa. Furthermore, this assay endpoint can be referred to as a […], because this assay has produced multiple assay endpoints where this one serves a reporter gene function. To generalize the intended target to other relatable targets, this assay endpoint is annotated to the nuclear receptor intended target family, where the subfamily is non-steroidal.
# Human liver HepG2 cells are transiently transfected with multiple reporter transcription units (MRTUs) in 6-well plates using FuGene 6 reagent (Roche; 3 ml FuGene/1 mg DNA). The MRTU constructs are regulated by a cis-regulating element (promoter). Each RTU expresses a GAL4-UAS that regulates the transcription of a nearby target reporter gene sequence. A major difference between the CIS and TRANS system is that in CIS activities of endogenous TFs are measured, whereas the TRANS assay evaluates changes in activities of exogenous, chimeric NR-Gal4 proteins. […] At the end of 24 hour incubation, total RNA was isolated using TriZol reagent (Invitrogen). The isolated RNA is then reverse-transcribed using oligo(dT) primer and Mo-MLV reverse transcriptase (Invitrogen) with DNAse I (Ambion) treatment for 30 min. The one-tenth of the produced cDNA was amplified by PCR using Taq DNA polymerase (Invitrogen) and two reporter sequence-specific primers. The PCR products were fluorescently labeled by primer extension with 6-arboxyfluorescein (6-FAM) 5'-labeled reporter sequence-specific primer (2 min at 95 C, 20 s at 68 C and 10 min at 72 C) and these products were digested with 5U of HpaI (New England Biolabs) for 2h at 37 C. The fragments were purified using Qiaquick PCR columns (Qiagen), analyzed on an ABI 3130xL genetic analyzer (Applied Biosystems) with peak positions identified by using a set of X-rhodamine (ROX)-labeled MapMarker1000 molecular weight standards (BioVentures). The raw capillary electrophoresis data was processed using Attagraph software (Attagene).
Structure (SMILES),AC50,outcome
CC(C)(Oc1ccc(CCNC(=O)c2ccc(Cl)cc2)cc1)C(=O)O,45.9 µM (active),–
C[C@@H]1C[C@H]2[C@@H]3CCC4=CC(=O)C=C[C@]4(C)[C@@]3(F)[C@@H](O)C[C@]2(C)[C@@]1(O)C(=O)COP(=O)(O)O,–,inactive
CC(C)(Oc1ccc(Cl)cc1)C(=O)O,–,inactive
Cc1nc(-c2ccc(C(F)(F)F)cc2)sc1C(=O)NCc1ccc(OC(C)(C)C(=O)O)cc1,0.0807 µM (active),–
C[C@]12C=CC(=O)C=C1CC[C@@H]1[C@@H]2C(=O)C[C@@]2(C)[C@H]1CC[C@]2(O)C(=O)CO,–,inactive
C=C(c1ccc(C(=O)O)cc1)c1cc2c(cc1C)C(C)(C)CCC2(C)C,–,inactive
CN(CCOc1ccc(CC2SC(=O)NC2=O)cc1)c1ccccn1 (stereo unspecified),–,inactive
Cc1cccc(Nc2cc(Cl)nc(SCC(=O)O)n2)c1C,63.8 µM (active),–
CC(C)(Oc1ccc(C2CC2(Cl)Cl)cc1)C(=O)O (stereo unspecified),58.5 µM (active),–
Cc1ccc(C)c(OCCCC(C)(C)C(=O)O)c1,–,inactive
CC(C)OC(=O)C(C)(C)Oc1ccc(C(=O)c2ccc(Cl)cc2)cc1,–,inactive
